Drawing on PubChem BioAssay (EPA / NIEHS), this text covers outcome and AC50 for 25 compounds.

Several values for one entry are separate records, joined by “and”; a condition that tells them apart may be missing. Equal values may be shown once. Results filed as inconclusive are left out. Activity calls are given as the source filed them. The calls were made as follows, unless noted: active = hit-call score of the fitted dose curve at least 0.9, where 1 is the maximum; inactive = score below 0.9.

For orientation: AC50 means the concentration at which the activity in the assay is half-maximal.

Read-out in assay [1]: Collagen I, COL1A1 (gene 1277)
The assay is described as follows: BSK_MyoF_CollagenI: BioMAP Diversity Plus: MyoF Assay for Collagen I Biomarker Activity (AID 2284238). Conditions: primary human lung fibroblasts. The gist of the method: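 Primary human lung fibroblasts (MyoF system) treated 24 h; Collagen I quantified by ELISA and fitted in positive direction against DMSO. Parallel SRB total-protein staining assessed overt cytotoxicity.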

Read-out in assay [2]: Collagen III, COL3A1 (gene 1281)
Kind of assay: BSK_MyoF_CollagenIII: BioMAP Diversity Plus: MyoF Assay for Collagen III Biomarker Activity (AID 2284239). Particulars: primary human lung fibroblasts. Put shortly:
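Primary human lung fibroblasts (BioMAP MyoF system) exposed 24 h. Collagen III measured by ELISA; positive-direction fit relative to DMSO.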

Assay [3] in a line: CCTE_Mundy_HCI_hNP1_Casp3_7: CCTE's Caspase-Glo 3/7 Assay in human neuroprogenitor cells for Apoptosis, Mundy Lab (AID 2284240). The gist of the method:
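Luminescent caspase-3/7 readout, 26.5 h post-dose, in human neural progenitor cells from WA09 embryonic stem cells. Cells grew 40–44 h at 37 °C, 5% CO2 before chemical addition. Activity analysed as signal increase over DMSO baseline.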

A short description of assay [4]: CCTE_Mundy_HCI_hNP1_CellTiter: CCTE's Cell Titer-Glo 2 Assay in human neuroprogenitor cells for Viability, Mundy Lab (AID 2284241; active = hit-call score of the fitted dose curve at least 0.9, where 1 is the maximum). Put shortly:
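Viability read as luminescent ATP content (CellTiter-Glo, 30 min room temperature) twenty-four hours after dosing, relative to DMSO. Cells: WA09-derived hNP1 neuroprogenitors on poly-L-ornithine/laminin, plated 40 to 44 hours before chemical.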
On the technique in general: Cellular ATP, detected with luciferase, serves as a proxy for viable cell number.

Consider `FC(F)(F)C(F)(F)C(F)(F)C(F)(F)C(F)(F)C(F)(F)C(F)(F)C(F)(F)F`, for which the result in assay [1], in assay [2], in assay [3] and in assay [4] was inactive.
For the compound `O=C(Cl)C(F)(F)C(F)(F)C(F)(F)C(F)(F)C(F)(F)C(F)(F)C(F)(F)C(F)(F)F`, the half-maximal activity concentration (AC50) in assay [1] is 41.3 µM (active) and 41.8 µM (active) and 44.2 µM (active); in assay [2], 22.5 µM (active) and 23.5 µM (active) and 24.7 µM (active).
For the compound `O=P(O)(O)OCCC(F)(F)C(F)(F)C(F)(F)C(F)(F)C(F)(F)C(F)(F)F`, the outcome in assay [1], in assay [2], in assay [3] and in assay [4] was inactive.
As to `O=C(O)C(F)(F)C(F)(F)OC(F)(F)F`, the result in assay [1], in assay [2], in assay [3] and in assay [4] was inactive.
Take `O=C(CC(=O)C(F)(F)C(F)(F)F)C(F)(F)F`: the result in assay [1], in assay [2], in assay [3] and in assay [4] was inactive.
In the case of `C=CC(=O)OCC(F)(F)C(F)(F)C(F)(F)C(F)(F)COC(=O)C=C`, the AC50 is 14.4 µM (active) and 16.6 µM (active) in assay [1]; 12.1 µM (active) and 14.6 µM (active) in assay [2]. Besides, the call in assay [3] and in assay [4] was inactive.
Take `N=C(N)C(F)(F)C(F)(F)C(F)(F)C(F)(F)C(F)(F)C(F)(F)C(F)(F)F`: the outcome in assay [1], in assay [2], in assay [3] and in assay [4] was inactive.
Take `CC(C)(C)C(=O)CC(=O)C(F)(F)C(F)(F)C(F)(F)F`: the outcome in assay [1], in assay [2], in assay [3] and in assay [4] was inactive.
As for `C=CC(=O)OCC(F)(F)C(F)(F)C(F)(F)C(F)(F)C(F)(F)C(F)(F)C(F)(F)F`, the result in assay [1] and in assay [2] was inactive.
For the compound `O=C(O)C(F)(OC(F)(F)C(F)(OC(F)(F)C(F)(F)C(F)(F)F)C(F)(F)F)C(F)(F)F` (centres undefined), the outcome in assay [1] and in assay [2] was inactive.
With `CCCCOCCOCCOC(=O)CCCCC(=O)OCCOCCOCCCC`, the result in assay [1] and in assay [2] was inactive.
`O=C(O)C(F)(F)C(F)(F)C(F)(F)F`: the result in assay [1], in assay [2], in assay [3] and in assay [4] was inactive.
Turning to `O=C(O)C(F)(F)C(F)(F)C(F)F`, the result in assay [1] and in assay [2] was inactive.
For `O=C(O)C(F)(F)C(F)(F)C(F)(F)C(F)(F)F`, the outcome in assay [1] and in assay [2] was inactive.
Take `FC(F)(F)C(F)(F)C(F)(F)C(F)(F)C(F)(F)C(F)(F)CC1CO1` (centres undefined): the outcome in assay [1], in assay [2], in assay [3] and in assay [4] was inactive.
Regarding `OCC(F)(F)C(F)(F)C(F)(F)F`, the result in assay [1], in assay [2], in assay [3] and in assay [4] was inactive.
On to `C=C(C)C(=O)OCC(F)(F)C(F)(F)C(F)(F)F`, for which the result in assay [1], in assay [2], in assay [3] and in assay [4] was inactive.
Turning to `C=CC/C=C/C/C=C/C/C=C/C`, the result in assay [1] and in assay [2] was inactive.
Take `COC(=O)CCC(F)(F)C(F)(F)C(F)(F)C(F)(F)F`: the outcome in assay [1] and in assay [2] was inactive.
Take `FC(F)(F)C(F)(F)C(F)(F)C(F)(F)CCI`: the outcome in assay [1], in assay [2], in assay [3] and in assay [4] was inactive.
With `O=C(O)C(F)(F)C(F)(F)F`, the outcome in assay [1] and in assay [2] was inactive.
Take `C=C(C)C(=O)OCC(F)(F)C(F)(F)C(F)(F)C(F)(F)C(F)(F)C(F)(F)C(F)(F)F`: the outcome in assay [1] and in assay [2] was inactive.
With `CCCCNc1ccccc1`, the outcome in assay [1] and in assay [2] was inactive.
As for `CCCCCCCCC(F)(F)C(F)(F)C(F)(F)C(F)(F)C(F)(F)C(F)(F)F`, the result in assay [1] and in assay [2] was inactive.
Turning to `O=C(O)C(F)(F)C(F)(F)C(F)(F)C(F)(F)C(F)(F)C(F)(F)C(F)(F)C(F)(F)C(F)(F)C(F)(F)C(F)(F)C(F)(F)C(F)(F)F`, the outcome in assay [1] and in assay [2] was inactive.
